Results published in ChEMBL document CHEMBL3433997, “St. Jude Leishmania screening dataset” (2016).

What was measured:
Format in all cases: functional
[1] = molecular target: Solute carrier family 2, facilitated glucose transporter member 1 (Homo sapiens) (UniProt P11166); test: ST_JUDE_LEISH: Cytotoxicity at 2uM final concentration against transgenic Leishmania Mexicana promastigotes LmGLUT1 that are glucose transport deficient and complemented with the human glucose transporter GLUT1. Activity is measured by DNA content using SYBR green in vitro
Sequence of Solute carrier family 2, facilitated glucose transporter member 1 (Homo sapiens) (P11166 whole entry): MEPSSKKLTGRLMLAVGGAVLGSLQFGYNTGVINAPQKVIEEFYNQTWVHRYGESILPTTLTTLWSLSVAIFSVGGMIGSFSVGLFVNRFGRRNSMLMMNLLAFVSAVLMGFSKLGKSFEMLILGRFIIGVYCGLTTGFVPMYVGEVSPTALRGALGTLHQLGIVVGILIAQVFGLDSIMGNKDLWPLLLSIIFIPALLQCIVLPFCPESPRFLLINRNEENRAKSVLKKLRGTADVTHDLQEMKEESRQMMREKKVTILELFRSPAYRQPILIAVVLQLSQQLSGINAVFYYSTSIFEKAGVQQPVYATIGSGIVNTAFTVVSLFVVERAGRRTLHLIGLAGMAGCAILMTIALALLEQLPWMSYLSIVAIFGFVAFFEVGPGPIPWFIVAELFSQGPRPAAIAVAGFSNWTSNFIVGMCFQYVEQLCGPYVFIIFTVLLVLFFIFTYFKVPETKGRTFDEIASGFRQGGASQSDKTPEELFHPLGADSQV

[2] = molecular target: Hexose transporter 1 (Plasmodium falciparum) (UniProt O97467); test: ST_JUDE_LEISH: Cytotoxicity at 2uM final concentration against transgenic Leishmania Mexicana promastigotes LmPfHT that are glucose transport deficient and complemented with the Plasmodium falciparum hexose transporter. Activity is measured by DNA content using SYBR green in vitro
[3] = molecular target: Glucose transporter (Leishmania mexicana) (UniProt O61059); test: ST_JUDE_LEISH: Cytotoxicity at 2uM final concentration against transgenic Leishmania Mexicana promastigotes LmGT2 that are glucose transport deficient and complemented with the L. Mexicana glucose transporter 2. Activity is measured by DNA content using SYBR green in vitro

SMILES	inhibition [1] [%]	inhibition [2] [%]	inhibition [3] [%]
O=C(Nc1ccc(Cl)c(Cl)c1)N1CCc2ccc(OCCCN3CCCCC3)cc2CC1	17.5	16.2	20.3
O=C1CCCN1CCCNCc1ccc(-c2ccc(-c3nc4cc(F)ccc4[nH]3)s2)cc1	2.19	1.67	6.85
CN(C)CCN(C)Cc1nc(-c2ccc3c(Nc4ccc(Oc5ccccc5)cc4)ccnc3c2)cs1	2.99	3.38	2.65
COc1ccc2ncc(F)c(CCN3CCC(NCc4cc(F)c5c(c4)OCCO5)CC3)c2n1	14.4	20.5	17.9
Cc1cc(CN2C(=O)C(c3ccccc3)(c3ccccc3)N=C2N)c(C(F)(F)F)o1	6.61	9.85	6.9
COc1cccc(OC)c1-c1ccccc1NC(=O)N1CCCc2cc(C)ccc21	2.46	2.69	2.07
O=C(Cn1c(SCc2cccc(F)c2F)cc(=O)c2ccccc21)N(CCn1ccnc1)Cc1ccc(-c2ccc(C(F)(F)F)cc2)cc1	5.51	5.78	2.82
COc1ccc2nc3cc(Cl)ccc3c(NCCc3ccccc3)c2c1	1.15	1.24	-0.37
O=C(Nc1ccccc1)Nc1cccc(-c2cccc(-c3nc4cc(F)ccc4[nH]3)c2)c1	2.45	2.61	1.59
COc1cc(F)c2ncc(Cl)c(C(O)CN3CCC(NC(=O)c4ccc5c(n4)NC(=O)CO5)CC3)c2c1 (stereo not drawn)	1.02	0.57	-1.35
Cc1[nH]cnc1CSCCN/C(=N\C#N)NCCCCCCCCN/C(=N/C#N)NCCSCc1nc[nH]c1C	2.45	2.15	2.98
Nc1nc(N)c2c(ccc3[nH]ccc32)n1	0.22	2.46	2.25
O=C(NC1CCN(Cc2ccccc2)C1)c1ccc(Nc2ccc(Br)cc2)nc1 (stereo not drawn)	1.79	0.12	-1.43
CCc1ccc(CN2CCC(CN(c3ccc(N4CCOCC4)c(F)c3)S(=O)(=O)c3ccc(C(C)(C)CC)cc3)CC2)cc1	3.54	0.74	3.68
O=C(NCCN1CCCC1)c1cc(-c2ccc(Cl)c(O)c2)c(-c2ccncc2)o1	2.96	4.79	0.49
CCN(CC)C(=O)C1CCCN(c2cc(C)nc(Nc3ccc(Cl)cc3)n2)C1 (stereo not drawn)	0.86	1.03	0.51
